Source: PubChem BioAssay (NCATS)
Results filed as inconclusive are left out. Entries that show only a call come without a potency. The source made the active and inactive calls. Calls come from the whole dose curve; as a rule, active = well fitted inhibition curve with a large enough effect; inconclusive = small, poorly fitted or top-dose-only effect; inactive = flat fitted curve, though single readings scatter.

Each molecule was assayed against Glutathione peroxidase 1 (Homo sapiens) (UniProt P07203) (assay: Primary qHTS Assay for Inhibitors of Recombinant Selenoprotein Glutathione Peroxidase 1 (GPX1) (AID 1845191; note: nearly all actives have a fitted effect of over 65% in size)). Conditions: recombinant GPX1, GR-coupled NADPH fluorescence, 15 min; series mostly up to 48.8 µM; activity, negative = inhibition: at the top concentration.
Sequence of Glutathione peroxidase 1 (Homo sapiens) (P07203 whole entry, looked up): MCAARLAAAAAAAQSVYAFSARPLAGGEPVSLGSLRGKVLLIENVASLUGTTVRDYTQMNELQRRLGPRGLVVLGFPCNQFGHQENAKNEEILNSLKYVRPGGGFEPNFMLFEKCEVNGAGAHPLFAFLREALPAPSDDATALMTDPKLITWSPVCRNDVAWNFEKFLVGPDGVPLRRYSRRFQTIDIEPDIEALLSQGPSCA
From the text: Assay Provider: Elias S.J. Arner MD PhD.
Department of Medical Biochemistry and Biophysics
Karolinska Institutet, Solna, Stockholm, Sweden
Selenoprotein glutathione peroxidases (GPX), like the ubiquitously expressed GPX1 and the ferroptosis modulator GPX4, enact their antioxidant activities by reducing hydroperoxides using glutathione. […] GPX1 and GPX4 inhibitors have thus shown promise as anti-cancer agents. Existing inhibitors are often promiscuous, or modulate GPX activity only indirectly, so novel direct inhibitors identified through screening against GPX1 and GPX4 could be valuable. Here, we developed optimized glutathione reductase (GR)-coupled GPX assays for the biochemical high-throughput screen (HTS) of almost 12,000 compounds with known mechanisms of action. Initial hits were triaged using a GR counter-screen, assessed for isoform specificity using a separate GPX2 assay, and were assessed for general selenocysteine-targeting activity using a thioredoxin reductase (TXNRD1) assay. With this suite of assays, we identified novel GPX1/GPX2- and GPX4-specific inhibitors and can here present a validated pipeline for future discovery research for selenoprotein-targeting agents.
SEQUENCE No. (e.g., 1, 2, 3, etc.); […] (e.g., Cells, Incubation, Reagent, etc.); VALUE; DESCRIPTION.
1; Reagent 1; 3 uL; GPx1 enzyme or no enzyme control in 1536-well, black, solid Greiner assay plate.
2; Compound; 25 nL; Kalypsis pin tool (Wako USA) equipped with a 1536-well pin head.
3; Incubation; 30 min; room temperature.
4; Reagent 2; 1 uL; 10 nM GPX1, 1 mM GSH, 0.5 mM CHP, 0.5 mM NADPH, 100 nM GR, 0.01% BSA substrate
5; Detection; Fluorescence; ViewLux microplate reader, excitation 340 nm and emission 450 nm.
6; Incubation; 15 min; room temperature.
7; Detection; Fluorescence; ViewLux microplate reader, excitation 340 nm and emission 450 nm.
NOTES (numbers refer to Sequence numbers above)
1. 3 uL of 16.66 nM GPX1 and 0.016% BSA in assay buffer (50 mM Tris-HCl, 2 mM EDTA (pH 7.5), 150 mM NaCl) was added to columns 3-48 of 1536-well assay plates using a BioRAPTR Flying Reagent Dispenser (Let's Go Robotics (LGR), Carlsbad, CA). A no-enzyme control (0.01% BSA in TES assay buffer) was added to columns 1-2.
2. 25 nL of test compounds and DMSO controls were added to each well with a pin tool (Kalypsys).
3. The assay plates were incubated for 30 minutes at room temperature.
4. 1 uL of master mix (500 nM glutathione reductase (GR), 5 mM reduced glutathione (GSH), 2.5 mM NADPH in assay buffer) was added. 1 uL of cumene hydroperoxide (CHP) ([2.5 mM] in 50% EtOH) was then added within 5 minutes to initiate the reaction. Final concentrations were: 10 nM GPX1, 1 mM GSH, 0.5 mM CHP, 0.5 mM NADPH, 100 nM GR, 0.01% BSA.
5. Initial fluorescence readout (t=0) at 340/450 nm was measured using a ViewLux multimodal detector (PerkinElmer, Waltham, MA).
7. Endpoint fluorescence readout (t=15) at 340/450 nm was measured 15 min after room temperature incubation.
Potency is the fitted concentration of half-maximal effect.

Compound | outcome | activity, negative = inhibition | Potency
O=C(O)C[C@H]1CCc2c1[nH]c1ccc(OCc3ccc(C4CCCC4)c(C(F)(F)F)c3)cc21 | inactive |  | 
Clc1cccc(-c2ccc(-c3nnc(CCCc4ccc5cccnc5n4)o3)cc2)c1 |  | -0.273% (inactive) | 
Cc1cc(C)cc(Oc2ccc(CNC(=O)[C@H](C)N)cc2C)c1 | inactive |  | 
Cn1ncc(NC(=O)c2nc(-c3c(F)cccc3F)sc2N)c1N1CC[C@@H](N)[C@H](F)CC1 |  | 2.69% (inactive) | 
CC1(N)CCN(c2cccnc2NC(=O)c2nc(-c3ncccc3C(F)(F)F)cnc2N)CC1 |  | 4.43% (inactive) | 
COC1CCC(N2C(=O)CNc3ncc(-c4ccc(C(C)(C)O)nc4)nc32)CC1 (stereo not given) |  |  | 4.59 µM (active)
CN1C(=O)N(c2cc(Cl)cc(Cl)c2)C(=O)[C@]12CN(Cc1cc(C(=O)O)cs1)C[C@H]2c1ccc(C#N)cc1 | inactive |  | 
Nc1ccc(-c2ccnc(NCCCNC(=O)c3c(Cl)cccc3Cl)n2)cc1 |  | -6.78% (inactive) | 
O=C1NC(=O)[C@@H](c2cn3c4c(cccc24)CCC3)[C@@H]1c1c[nH]c2ccccc12 |  | 2.18% (inactive) | 
Cc1ccc(S(=O)(=O)Nc2cc(-c3ccc(C#N)s3)ccc2C)cc1 |  | -1.17% (inactive) | 
C[C@]12CCC3=C4CCC(=O)C=C4CC[C@H]3[C@@H]1CC[C@@]2(O)CC#N |  |  | inactive
O=C(Nc1cnn2ccc(N3CCC[C@@H]3c3cc(F)ccc3F)nc12)N1CC[C@H](O)C1 | inactive |  | 
O=C(O)CNC(=O)c1nc(Cl)c2ccccc2c1O | inactive |  | 
CN(C)C(N)=NC(=N)N | inactive |  | 
Nc1n[n+]([O-])c2ccccc2[n+]1[O-] | inactive |  | 
CNC(=O)Cn1cc(-c2ccc3c(c2)C(F)CC32NC(=O)N(CC(=O)N(Cc3ccc(F)cc3)[C@@H](C)C(F)(F)F)C2=O)cn1 (stereo not given in full) |  |  | inactive
CC1(C(=O)O)CCC2(C)CCC3(C)C(=CC(=O)C4C5(C)CCC(OC6OC(C(=O)O)C(O)C(O)C6OC6OC(C(=O)O)C(O)C(O)C6O)C(C)(C)C5CCC43C)C2C1 (stereo not given) | inactive |  | 
CC(=O)Nc1cc(Oc2ccc3c(nc(Nc4ccc(F)cc4F)n3C)c2C)ccn1 | inactive |  | 
C[C@H](NC(=O)[C@H]1NCC[C@@H]1O)c1ccc(-c2noc(CCC3CCCC3)n2)cc1 |  | -18.1% (inactive) | 
CC(C)(O)CS(=O)(=O)Nc1ccc2c(c1)CCN(C(=O)COc1cccnc1)C2 | inactive |  | 

Compound | outcome | activity, negative = inhibition | Potency
CN1CCN(c2ccc3nc(-c4cc(C(C)(C)C)c(OCCCC(=O)NCCCN=[N+]=[N-])c(C(C)(C)C)c4)[nH]c3c2)CC1 | inactive |  | 
C=CC(=O)N1C[C@H](Nc2ncnc3[nH]ccc23)CC[C@@H]1C |  | 4.83% (inactive) | 
CCN(CC)CCNC(=O)c1c(C)[nH]c(/C=C2/C(=O)Nc3ccc(-c4csc(-c5ccccc5)n4)cc32)c1C |  | -3.57% (inactive) | 
Cc1ccc(S(=O)(=O)Nc2cc(C(F)(F)F)ccc2C(=O)Nc2nc(-c3ccccc3)cs2)cc1 | inactive |  | 
N=C1S/C(=C\c2ccc(-c3ccc4c(c3)C(=O)NC4=O)o2)C(=O)N1c1ccc(Br)cc1 | inactive [at 27.7 µM] |  | 
CC(C)n1c(/C=C/[C@H](O)C[C@H](O)CC(=O)O)c(-c2ccc(F)cc2)c2ccccc21 |  |  | inactive
COc1ccc2[nH]c3c(c2c1)CCN[C@]31CS[C@@H]2c3c(OC(C)=O)c(C)c4c(c3[C@H](COC1=O)N1[C@@H]2[C@H]2c3c(cc(C)c(OC)c3O)C[C@@H]([C@@H]1O)N2C)OCO4 | inactive [at 9.52 µM] |  | 
C/C=C(/C)C(=O)O[C@H]1C(C)=CC23C(=O)C(C=C(CO)[C@@H](O)[C@]12O)[C@H]1[C@@H](C[C@H]3C)C1(C)C (stereo not given in full) |  |  | inactive
Cc1c(F)cccc1NC(=O)Nc1ccc(Cl)c(S(=O)(=O)[C@H]2CCCNC2)c1O | inactive |  | 
CN(CCOc1ccc(-c2ccc3c(c2)OCO3)cc1C(C)(C)C)CC(=O)O | inactive |  | 
Cc1cc2cc(Oc3ccnc(Nc4cccc(CS(=O)(=O)NCCN(C)C)c4)n3)ccc2[nH]1 | inactive |  | 
C[C@]12CCC3[C@@H](CC[C@H]4NC(=O)C=C[C@]34C)[C@@H]1CC[C@@H]2C(=O)Nc1cc(C(F)(F)F)ccc1C(F)(F)F (stereo not given in full) |  |  | inactive
N=C1CCCN1Cc1[nH]c(=O)[nH]c(=O)c1Cl |  |  | inactive
C[C@H](NC(=O)/C(C#N)=C/c1cccc(Br)n1)c1ccccc1 | inactive |  | 
CC(C)(O)c1coc(S(=O)(=O)NC(=O)Nc2c3c(cc4c2CCC4)CCC3)c1 |  | 1.84% (inactive) | 
Cc1c(NC(=O)c2cc(C(N)=O)nc3cc(F)ccc23)c(C(F)(F)F)nn1Cc1ccc(C(C)(C)C)cc1 | inactive |  | 
C=CC(=O)N[C@H]1CCOC[C@H]1Nc1ncc2cc(-c3c(Cl)c(OC)cc(OC)c3Cl)ccc2n1 |  | -2.81% (inactive) | 
O=C1Cc2cc(C(=O)NC3C[C@H]4CC[C@@H](C3)N4S(=O)(=O)CC3CCN(CCCC(F)(F)F)CC3)c(Cl)cc2N1 (stereo not given in full) |  | 2.47% (inactive) | 
Cc1noc(CN(C)c2ncnc3ccc(-c4ccc5c(c4)OCO5)cc23)n1 |  | -12.7% (inactive) | 
CC[C@@H](Oc1cccc(CN(CCCOc2ccc(OC)cc2)c2nc3ccccc3o2)c1)C(=O)O | inactive |  | 
